Data: the supplement of paper PMC10849652
About 7,900 targets were measured; listed, in parts, are those with a hit and a random draw of the rest. About 0.6% of all pairs of compound and target were hits.

Tests used:
Assay in all cases: log2 fold change, soluble protein after heating vs DMSO (PISA); higher = thermal stabilisation; K562 cells, 10 uM, 30 min; active = over 0.2 and 3.5 SD of the protein, either way, in both replicates (recomputed)
[1] = compound: COC1=CC=C(C=C1)CN2C=CC3=C2C=C(C=C3)C(=O)NO
Procedure, shortened: (§1)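 For each measurement, 10 μM compound was applied for 30 min to K562 cells at 2×10^6 cells/mL. Aliquots were heated for 3 min across 48°C-58°C, pooled, and extracted in PBS with 0.5% NP-40 at 4°C; the supernatant after 21,000xg for 90 min was soluble protein. This was quantified by TMTpro 16plex LC-MS/MS with channel sums equalised, and thermal stability was reported relative to control samples from duplicates, on a log2 fold-change scale.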

filanesib = compound: CON(C)C(=O)N1N=C(c2cc(F)ccc2F)S[C@@]1(CCCN)c1ccccc1 [filanesib]
Procedure, shortened: as §1

zotarolimus = compound: CO[C@H]1C[C@@H]2CC[C@@H](C)[C@@](O)(O2)C(=O)C(=O)N2CCCC[C@H]2C(=O)O[C@H]([C@H](C)C[C@@H]2CC[C@H](n3cnnn3)[C@H](OC)C2)CC(=O)[C@H](C)/C=C(\C)[C@@H](O)[C@@H](OC)C(=O)[C@H](C)C[C@H](C)/C=C/C=C/C=C/1C [zotarolimus]
Procedure, shortened: as §1

idasanutlin = compound: COc1cc(C(=O)O)ccc1NC(=O)[C@@H]1N[C@@H](CC(C)(C)C)[C@](C#N)(c2ccc(Cl)cc2F)[C@H]1c1cccc(Cl)c1F [idasanutlin]
Procedure, shortened: as §1

alisertib = compound: COc1cc(Nc2ncc3c(n2)-c2ccc(Cl)cc2C(c2c(F)cccc2OC)=NC3)ccc1C(=O)O [alisertib]
Procedure, shortened: as §1

[2] = compound: COc1cc2nc(-c3cc(F)ccc3O)nc(N[C@@H]3CNC[C@H]3C(C)(C)O)c2cc1OC
Procedure, shortened: as §1

gefitinib = compound: COc1cc2ncnc(Nc3ccc(F)c(Cl)c3)c2cc1OCCCN1CCOCC1 [gefitinib]
Procedure, shortened: as §1

[3] = compound: COc1cccc2cc(-c3nc([C@H]4CC[C@H](C(=O)O)CC4)n4ncnc(N)c34)[nH]c12
Procedure, shortened: as §1

lapatinib = compound: CS(=O)(=O)CCNCc1ccc(-c2ccc3ncnc(Nc4ccc(OCc5cccc(F)c5)c(Cl)c4)c3c2)o1 [lapatinib]
Procedure, shortened: as §1

pictilisib = compound: CS(=O)(=O)N1CCN(Cc2cc3nc(-c4cccc5[nH]ncc45)nc(N4CCOCC4)c3s2)CC1 [pictilisib]
Procedure, shortened: as §1

Measured: log2 fold change

RECQL (UniProt P46063)
inactive: [1] 0.022 | filanesib -0.091 | zotarolimus 0.035 | idasanutlin -0.056 | alisertib -0.061 | [2] -0.038 | gefitinib -0.004 | [3] 0.031 | lapatinib 0.043 | pictilisib 0.024

RIOK2 (UniProt Q9BVS4)
inactive: [1] -0.039 | filanesib 0.064 | zotarolimus -0.017 | idasanutlin 0.01 | alisertib -0.025 | [2] 0.074 | gefitinib -0.101 | [3] -0.057 | lapatinib 0.08 | pictilisib 0.049

RDH10 (UniProt Q8IZV5)
inactive: [1] -0.007 | filanesib -0.023 | zotarolimus -0.03 | idasanutlin -0.14 | alisertib 0.013 | [2] 0.031 | gefitinib 0.083 | [3] 0.036 | lapatinib 0.037 | pictilisib 0.009

SLC19A1 (UniProt P41440)
inactive: [1] 0.047 | filanesib -0.164 | zotarolimus -0.106 | idasanutlin 0.023 | alisertib -0.034 | [2] 0.003 | gefitinib 0 | [3] 0.086 | lapatinib -0.066 | pictilisib -0.026

RPS25 (UniProt P62851)
inactive: [1] 0.006 | filanesib 0.145 | zotarolimus -0.015 | idasanutlin 0.061 | alisertib -0.143 | [2] -0.038 | gefitinib -0.022 | [3] -0.198 | lapatinib 0.038 | pictilisib -0.08

RSL1D1 (UniProt O76021)
inactive: [1] -0.094 | filanesib 0.543 | zotarolimus 0.055 | idasanutlin 0.363 | alisertib -0.202 | [2] 0.181 | gefitinib -0.031 | [3] -0.065 | lapatinib 0.181 | pictilisib -0.013

RRP12 (UniProt Q5JTH9)
inactive: [1] -0.03 | filanesib 0.288 | zotarolimus -0.046 | idasanutlin 0.032 | alisertib 0.204 | [2] 0.222 | gefitinib -0.104 | [3] -0.222 | lapatinib -0.128 | pictilisib 0.032

RHEB (UniProt Q15382)
UniProt Q15382, sequence (Q15382 whole entry, looked up): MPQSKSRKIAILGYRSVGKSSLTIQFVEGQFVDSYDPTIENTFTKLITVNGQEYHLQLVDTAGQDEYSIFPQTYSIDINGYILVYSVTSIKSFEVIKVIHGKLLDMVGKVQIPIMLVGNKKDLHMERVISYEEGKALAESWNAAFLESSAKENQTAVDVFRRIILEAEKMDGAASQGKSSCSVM
inactive: [1] -0.007 | filanesib -0.08 | zotarolimus 0.016 | idasanutlin -0.049 | alisertib -0.03 | [2] 0.032 | gefitinib 0.015 | [3] 0.057 | lapatinib 0.005 | pictilisib 0.029

RNF187 (UniProt Q5TA31)
inactive: [1] 0.028 | filanesib 0.003 | zotarolimus -0.006 | idasanutlin -0.032 | alisertib -0.104 | [2] 0.047 | gefitinib -0.012 | [3] -0.053 | lapatinib -0.07 | pictilisib -0.037

SEC23A (UniProt Q15436)
inactive: [1] 0.024 | filanesib 0.013 | zotarolimus 0.025 | idasanutlin -0.026 | alisertib -0.027 | [2] 0.043 | gefitinib 0.007 | [3] 0.01 | lapatinib -0.045 | pictilisib 0.049

RALY (UniProt Q9UKM9)
inactive: [1] -0.038 | filanesib 0.216 | zotarolimus 0.055 | alisertib 0.041 | [2] -0.152 | gefitinib -0.099 | [3] -0.148 | lapatinib 0.22 | pictilisib -0.02
active: idasanutlin 0.72

SAP30 (UniProt O75446)
inactive: [1] 0.089 | filanesib 0.044 | zotarolimus 0.047 | idasanutlin 0.024 | alisertib -0.015 | [2] -0.059 | gefitinib 0.003 | [3] -0.095 | lapatinib -0.035 | pictilisib -0.068

RBM4 (UniProt Q9BWF3)
UniProt Q9BWF3, sequence (Q9BWF3 whole entry, looked up): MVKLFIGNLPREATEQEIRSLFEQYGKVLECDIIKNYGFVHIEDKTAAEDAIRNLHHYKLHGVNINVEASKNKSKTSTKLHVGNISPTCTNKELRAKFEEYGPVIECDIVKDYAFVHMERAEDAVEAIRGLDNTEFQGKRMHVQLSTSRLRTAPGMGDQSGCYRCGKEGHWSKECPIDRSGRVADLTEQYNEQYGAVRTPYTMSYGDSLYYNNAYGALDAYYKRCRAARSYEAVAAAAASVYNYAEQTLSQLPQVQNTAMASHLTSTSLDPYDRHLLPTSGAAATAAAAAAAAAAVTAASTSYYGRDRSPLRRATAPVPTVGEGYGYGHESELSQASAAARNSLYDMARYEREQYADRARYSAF
inactive: [1] -0.071 | filanesib 0.065 | zotarolimus 0.035 | idasanutlin 0.051 | alisertib 0.038 | [2] -0.036 | gefitinib -0.04 | [3] -0.038 | lapatinib 0.024 | pictilisib 0.005

RBM39 (UniProt Q14498)
inactive: [1] 0.117 | filanesib 0.129 | zotarolimus -0.006 | idasanutlin 0.262 | alisertib -0.058 | [2] -0.055 | gefitinib -0.019 | [3] 0.009 | lapatinib 0.026 | pictilisib -0.014

ROCK2 (UniProt O75116)
UniProt O75116, sequence (O75116 whole entry, looked up): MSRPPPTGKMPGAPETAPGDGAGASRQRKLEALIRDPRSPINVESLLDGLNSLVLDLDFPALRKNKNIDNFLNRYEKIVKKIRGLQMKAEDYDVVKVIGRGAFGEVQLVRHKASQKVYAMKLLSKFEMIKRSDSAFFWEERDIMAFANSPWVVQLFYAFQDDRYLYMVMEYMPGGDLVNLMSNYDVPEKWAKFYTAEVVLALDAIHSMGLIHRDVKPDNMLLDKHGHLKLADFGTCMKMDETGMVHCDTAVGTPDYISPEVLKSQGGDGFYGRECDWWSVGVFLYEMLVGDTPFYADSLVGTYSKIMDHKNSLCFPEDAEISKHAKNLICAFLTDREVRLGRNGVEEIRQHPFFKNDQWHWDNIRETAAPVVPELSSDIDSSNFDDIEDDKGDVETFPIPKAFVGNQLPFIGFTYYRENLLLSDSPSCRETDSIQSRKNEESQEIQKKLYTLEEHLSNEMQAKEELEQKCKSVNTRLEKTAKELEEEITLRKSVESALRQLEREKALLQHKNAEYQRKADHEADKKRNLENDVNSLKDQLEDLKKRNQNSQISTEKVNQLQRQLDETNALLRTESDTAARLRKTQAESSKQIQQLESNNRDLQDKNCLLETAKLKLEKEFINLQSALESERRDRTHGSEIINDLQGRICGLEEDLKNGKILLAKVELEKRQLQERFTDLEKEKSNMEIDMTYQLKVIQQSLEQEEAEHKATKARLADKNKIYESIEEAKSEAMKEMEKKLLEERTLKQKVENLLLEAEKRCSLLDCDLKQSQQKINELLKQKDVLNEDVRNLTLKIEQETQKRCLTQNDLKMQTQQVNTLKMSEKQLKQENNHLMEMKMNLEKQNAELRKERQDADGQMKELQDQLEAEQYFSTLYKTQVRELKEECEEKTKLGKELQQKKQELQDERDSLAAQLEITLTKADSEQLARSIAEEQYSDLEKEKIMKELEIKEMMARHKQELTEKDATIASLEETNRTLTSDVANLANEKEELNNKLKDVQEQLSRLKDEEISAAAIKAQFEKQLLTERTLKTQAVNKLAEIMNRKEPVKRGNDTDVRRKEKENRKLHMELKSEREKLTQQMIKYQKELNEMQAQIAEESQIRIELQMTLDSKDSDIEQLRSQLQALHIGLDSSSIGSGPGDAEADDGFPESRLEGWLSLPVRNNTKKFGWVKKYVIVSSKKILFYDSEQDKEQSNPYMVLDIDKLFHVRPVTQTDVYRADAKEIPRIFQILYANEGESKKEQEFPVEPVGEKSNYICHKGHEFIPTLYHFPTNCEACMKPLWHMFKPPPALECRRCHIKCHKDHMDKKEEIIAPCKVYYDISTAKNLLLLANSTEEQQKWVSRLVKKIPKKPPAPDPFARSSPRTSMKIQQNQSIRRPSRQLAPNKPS
inactive: [1] -0.009 | filanesib -0.006 | zotarolimus 0.023 | idasanutlin 0 | alisertib 0.072 | [2] 0.135 | gefitinib 0.045 | [3] -0.038 | lapatinib -0.029 | pictilisib 0.071

RCN3 (UniProt Q96D15)
inactive: [1] -0.065 | filanesib 0.054 | zotarolimus -0.068 | idasanutlin -0.122 | alisertib 0 | [2] 0.043 | gefitinib 0 | [3] 0.132 | lapatinib -0.025 | pictilisib 0.087

RTF2 (UniProt Q9BY42)
UniProt Q9BY42, sequence (Q9BY42 whole entry, looked up): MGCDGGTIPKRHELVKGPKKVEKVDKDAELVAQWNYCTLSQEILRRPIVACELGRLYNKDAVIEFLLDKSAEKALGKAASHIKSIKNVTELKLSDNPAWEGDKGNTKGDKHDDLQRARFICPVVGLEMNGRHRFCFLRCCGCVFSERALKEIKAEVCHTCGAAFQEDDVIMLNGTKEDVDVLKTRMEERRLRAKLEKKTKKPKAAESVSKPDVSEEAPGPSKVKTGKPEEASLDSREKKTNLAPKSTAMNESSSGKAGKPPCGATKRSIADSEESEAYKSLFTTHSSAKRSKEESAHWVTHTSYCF
inactive: [1] -0.021 | filanesib 0.09 | zotarolimus 0.03 | idasanutlin 0.066 | alisertib 0.024 | [2] 0.036 | gefitinib 0.049 | [3] 0 | lapatinib 0.026 | pictilisib -0.027

ROR2 (UniProt Q01974)
inactive: [1] -0.172 | filanesib -0.017 | zotarolimus 0.082 | idasanutlin 0 | alisertib -0.013 | [2] 0.022 | gefitinib 0.009 | [3] 0.012 | lapatinib 0.021 | pictilisib -0.079

RCOR3 isoform 3 (UniProt Q9P2K3)
inactive: [1] -0.019 | filanesib 0.084 | zotarolimus -0.011 | idasanutlin -0.046 | alisertib -0.145 | [2] 0.14 | gefitinib 0.013 | [3] 0.011 | lapatinib 0 | pictilisib -0.106

SETD3 (UniProt Q86TU7)
active: [1] -0.254
inactive: filanesib -0.132 | zotarolimus 0.009 | idasanutlin -0.086 | alisertib -0.022 | [2] 0.052 | gefitinib 0.017 | [3] 0.048 | lapatinib -0.013 | pictilisib 0.03

RPS6KA2 isoform 2 (UniProt Q15349)
UniProt Q15349, sequence (Q15349 whole entry, looked up): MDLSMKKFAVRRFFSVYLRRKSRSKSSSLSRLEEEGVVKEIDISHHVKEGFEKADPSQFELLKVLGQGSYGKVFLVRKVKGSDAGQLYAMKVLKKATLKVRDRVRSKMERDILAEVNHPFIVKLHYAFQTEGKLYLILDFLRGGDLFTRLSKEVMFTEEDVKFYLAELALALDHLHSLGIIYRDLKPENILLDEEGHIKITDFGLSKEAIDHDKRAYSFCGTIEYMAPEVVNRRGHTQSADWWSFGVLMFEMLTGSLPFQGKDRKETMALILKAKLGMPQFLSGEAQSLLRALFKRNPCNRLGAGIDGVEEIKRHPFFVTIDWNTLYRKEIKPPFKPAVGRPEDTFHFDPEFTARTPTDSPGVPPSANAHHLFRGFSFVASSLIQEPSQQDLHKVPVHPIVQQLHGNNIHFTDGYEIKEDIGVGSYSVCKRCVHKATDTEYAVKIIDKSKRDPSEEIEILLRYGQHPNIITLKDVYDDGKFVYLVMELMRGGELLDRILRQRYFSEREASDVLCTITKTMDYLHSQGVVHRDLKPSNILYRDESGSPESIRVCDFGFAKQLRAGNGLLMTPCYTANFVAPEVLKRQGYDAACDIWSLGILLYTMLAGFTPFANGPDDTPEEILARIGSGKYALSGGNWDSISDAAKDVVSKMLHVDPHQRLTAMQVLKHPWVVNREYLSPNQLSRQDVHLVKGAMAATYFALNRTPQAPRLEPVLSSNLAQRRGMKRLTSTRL
inactive: [1] -0.023 | filanesib -0.006 | zotarolimus 0.016 | idasanutlin -0.033 | alisertib -0.052 | [2] -0.259 | gefitinib -0.078 | [3] 0.001 | lapatinib -0.011 | pictilisib -0.106

RNF220 (UniProt Q5VTB9)
UniProt Q5VTB9, sequence (Q5VTB9 whole entry, looked up): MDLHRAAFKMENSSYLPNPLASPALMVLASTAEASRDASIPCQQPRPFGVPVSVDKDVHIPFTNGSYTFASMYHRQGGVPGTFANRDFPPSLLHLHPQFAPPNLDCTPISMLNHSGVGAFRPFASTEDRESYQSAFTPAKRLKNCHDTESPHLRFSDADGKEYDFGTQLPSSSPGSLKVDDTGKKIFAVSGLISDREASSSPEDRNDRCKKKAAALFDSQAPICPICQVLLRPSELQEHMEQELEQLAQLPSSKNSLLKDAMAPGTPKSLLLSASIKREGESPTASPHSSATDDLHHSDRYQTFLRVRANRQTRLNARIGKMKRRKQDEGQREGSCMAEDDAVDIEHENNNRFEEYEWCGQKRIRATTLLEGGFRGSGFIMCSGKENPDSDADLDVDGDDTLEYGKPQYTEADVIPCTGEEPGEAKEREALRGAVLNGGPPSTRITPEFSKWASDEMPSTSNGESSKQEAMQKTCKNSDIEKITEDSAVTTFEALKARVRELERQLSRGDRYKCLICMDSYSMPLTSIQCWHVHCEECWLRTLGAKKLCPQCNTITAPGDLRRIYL
inactive: [1] -0.004 | filanesib 0.108 | zotarolimus 0.062 | idasanutlin -0.006 | alisertib -0.062 | [2] 0.047 | gefitinib -0.032 | [3] 0.002 | lapatinib -0.006 | pictilisib 0.068

RCC1 isoform 2 (UniProt P18754)
UniProt P18754, sequence (P18754 whole entry, looked up): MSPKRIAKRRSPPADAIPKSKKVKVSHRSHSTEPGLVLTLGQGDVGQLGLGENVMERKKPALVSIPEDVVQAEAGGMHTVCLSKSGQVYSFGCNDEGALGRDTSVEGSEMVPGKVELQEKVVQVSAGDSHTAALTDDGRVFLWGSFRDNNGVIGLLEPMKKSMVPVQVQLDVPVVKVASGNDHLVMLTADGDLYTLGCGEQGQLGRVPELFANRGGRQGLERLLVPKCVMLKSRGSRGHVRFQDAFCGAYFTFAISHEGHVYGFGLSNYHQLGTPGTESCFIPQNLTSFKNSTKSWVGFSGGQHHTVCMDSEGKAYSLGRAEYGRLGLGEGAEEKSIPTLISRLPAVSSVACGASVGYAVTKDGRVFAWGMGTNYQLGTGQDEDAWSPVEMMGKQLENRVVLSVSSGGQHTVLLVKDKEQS
inactive: [1] 0.106 | filanesib -0.058 | zotarolimus 0.083 | idasanutlin 0 | alisertib 0.022 | [2] -0.038 | gefitinib 0.087 | [3] 0.021 | lapatinib 0 | pictilisib -0.005

RNF167 (UniProt Q9H6Y7)
inactive: [1] -0.062 | filanesib -0.032 | zotarolimus -0.033 | idasanutlin 0.018 | alisertib -0.014 | [2] -0.084 | gefitinib -0.013 | [3] 0.016 | lapatinib 0.024 | pictilisib -0.029

RPS3A (UniProt P61247)
inactive: [1] -0.112 | filanesib 0.117 | zotarolimus 0.006 | idasanutlin 0.069 | alisertib -0.052 | [2] -0.009 | gefitinib -0.06 | [3] -0.152 | lapatinib 0.053 | pictilisib -0.078

RAB3GAP2 (UniProt Q9H2M9)
inactive: [1] 0 | filanesib 0.049 | zotarolimus 0.101 | idasanutlin 0.01 | alisertib -0.056 | [2] 0.009 | gefitinib 0.017 | [3] -0.103 | lapatinib 0.038 | pictilisib -0.027

RRS1 (UniProt Q15050)
UniProt Q15050, sequence (Q15050 whole entry, looked up): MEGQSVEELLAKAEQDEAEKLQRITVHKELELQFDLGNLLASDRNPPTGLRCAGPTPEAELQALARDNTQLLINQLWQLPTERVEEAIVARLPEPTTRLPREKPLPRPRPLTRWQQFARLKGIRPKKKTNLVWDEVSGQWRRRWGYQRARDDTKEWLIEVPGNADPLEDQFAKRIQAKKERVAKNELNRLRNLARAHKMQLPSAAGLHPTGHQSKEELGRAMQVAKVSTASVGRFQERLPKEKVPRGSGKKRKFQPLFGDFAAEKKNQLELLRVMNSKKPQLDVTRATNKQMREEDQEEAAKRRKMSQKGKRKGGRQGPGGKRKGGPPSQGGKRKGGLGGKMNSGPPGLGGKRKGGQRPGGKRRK
inactive: [1] -0.111 | filanesib 0.593 | zotarolimus 0.033 | idasanutlin 0.262 | alisertib -0.171 | [2] 0.01 | gefitinib 0.005 | [3] -0.169 | lapatinib 0.137 | pictilisib -0.096

RPA1 (UniProt P27694)
UniProt P27694, sequence (P27694 whole entry, looked up): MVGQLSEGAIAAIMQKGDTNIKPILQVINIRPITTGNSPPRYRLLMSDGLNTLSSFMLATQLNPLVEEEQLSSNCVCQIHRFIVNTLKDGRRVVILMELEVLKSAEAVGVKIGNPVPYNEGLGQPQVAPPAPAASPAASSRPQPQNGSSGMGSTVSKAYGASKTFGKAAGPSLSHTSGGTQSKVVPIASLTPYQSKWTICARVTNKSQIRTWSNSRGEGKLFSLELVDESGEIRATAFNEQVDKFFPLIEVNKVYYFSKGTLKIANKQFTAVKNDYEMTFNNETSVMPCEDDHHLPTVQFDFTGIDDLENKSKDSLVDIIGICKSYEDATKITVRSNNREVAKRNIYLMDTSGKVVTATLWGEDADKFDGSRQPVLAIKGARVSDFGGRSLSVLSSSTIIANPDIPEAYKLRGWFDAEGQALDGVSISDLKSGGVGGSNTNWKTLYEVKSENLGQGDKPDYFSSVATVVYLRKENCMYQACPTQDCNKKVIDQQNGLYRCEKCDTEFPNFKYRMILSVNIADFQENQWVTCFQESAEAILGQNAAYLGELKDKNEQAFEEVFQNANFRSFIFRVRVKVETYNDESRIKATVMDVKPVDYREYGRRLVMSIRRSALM
inactive: [1] 0.053 | filanesib -0.006 | zotarolimus 0.018 | idasanutlin -0.042 | alisertib 0.027 | [2] 0.049 | gefitinib -0.001 | [3] -0.133 | lapatinib 0.006 | pictilisib -0.088

SLC12A9 (UniProt Q9BXP2)
inactive: [1] -0.022 | filanesib -0.093 | zotarolimus 0.091 | idasanutlin 0.044 | alisertib -0.106 | [2] 0.049 | gefitinib -0.151 | [3] 0.023 | lapatinib 0.075 | pictilisib -0.121

SHCBP1 (UniProt Q8NEM2)
inactive: [1] -0.014 | filanesib 0.059 | zotarolimus 0.103 | idasanutlin -0.023 | alisertib 0.134 | [2] 0.102 | gefitinib 0 | [3] -0.056 | lapatinib -0.13 | pictilisib -0.057
